The nature of test [1]: small molecules captured by biotinylated probe aFSTL3 – biochemical, small-molecule microarray, fluorescence 635/667, stem cell growth factor project, primary screen (AID 1064).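 Note: measures binding of the biotinylated anti-FSTL3 antibody to printed compounds.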 The note with it: higher = more signal.
A short description of test [2]: binders from COS7 lysate, DM2A8 probe, primary screen, torsin A project, cell lysate, small-molecule microarray, fluorescence 635/667 (AID 1065). The note with it: higher = more signal, COS7 lysate expressing mutant human TOR1A.
Test [3] can be described thus: small molecules captured by biotinylated probe aFGF2 – biochemical, small-molecule microarray, fluorescence 635/667, stem cell growth factor project, primary screen (AID 1067).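 Note: measures binding of biotinylated aFGF2 protein to printed compounds on slides; z-score merges feature fluorescence and signal-to-noise across triplicate slides.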 The note with it: higher = more signal.
The nature of test [4]: small molecules captured by biotinylated probe aFGF10 – biochemical, small-molecule microarray, fluorescence 635/667, stem cell growth factor project, primary screen (AID 1071).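 Note: score merges 667 nm spot intensity and signal to noise from triplicate slides.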 The note with it: higher = more signal.
The target of test [5] is Neurogenic locus notch homolog protein 2 (Homo sapiens) (UniProt Q04721). The test is described as follows: small molecules binding Notch2 protein – biochemical, small-molecule microarray, 635 nm fluorescence, stem cell growth factors, primary screen (AID 1073). The note with it: higher = more signal.
Neurogenic locus notch homolog protein 2 (Homo sapiens), sequence (Q04721 whole entry, looked up, canonical isoform): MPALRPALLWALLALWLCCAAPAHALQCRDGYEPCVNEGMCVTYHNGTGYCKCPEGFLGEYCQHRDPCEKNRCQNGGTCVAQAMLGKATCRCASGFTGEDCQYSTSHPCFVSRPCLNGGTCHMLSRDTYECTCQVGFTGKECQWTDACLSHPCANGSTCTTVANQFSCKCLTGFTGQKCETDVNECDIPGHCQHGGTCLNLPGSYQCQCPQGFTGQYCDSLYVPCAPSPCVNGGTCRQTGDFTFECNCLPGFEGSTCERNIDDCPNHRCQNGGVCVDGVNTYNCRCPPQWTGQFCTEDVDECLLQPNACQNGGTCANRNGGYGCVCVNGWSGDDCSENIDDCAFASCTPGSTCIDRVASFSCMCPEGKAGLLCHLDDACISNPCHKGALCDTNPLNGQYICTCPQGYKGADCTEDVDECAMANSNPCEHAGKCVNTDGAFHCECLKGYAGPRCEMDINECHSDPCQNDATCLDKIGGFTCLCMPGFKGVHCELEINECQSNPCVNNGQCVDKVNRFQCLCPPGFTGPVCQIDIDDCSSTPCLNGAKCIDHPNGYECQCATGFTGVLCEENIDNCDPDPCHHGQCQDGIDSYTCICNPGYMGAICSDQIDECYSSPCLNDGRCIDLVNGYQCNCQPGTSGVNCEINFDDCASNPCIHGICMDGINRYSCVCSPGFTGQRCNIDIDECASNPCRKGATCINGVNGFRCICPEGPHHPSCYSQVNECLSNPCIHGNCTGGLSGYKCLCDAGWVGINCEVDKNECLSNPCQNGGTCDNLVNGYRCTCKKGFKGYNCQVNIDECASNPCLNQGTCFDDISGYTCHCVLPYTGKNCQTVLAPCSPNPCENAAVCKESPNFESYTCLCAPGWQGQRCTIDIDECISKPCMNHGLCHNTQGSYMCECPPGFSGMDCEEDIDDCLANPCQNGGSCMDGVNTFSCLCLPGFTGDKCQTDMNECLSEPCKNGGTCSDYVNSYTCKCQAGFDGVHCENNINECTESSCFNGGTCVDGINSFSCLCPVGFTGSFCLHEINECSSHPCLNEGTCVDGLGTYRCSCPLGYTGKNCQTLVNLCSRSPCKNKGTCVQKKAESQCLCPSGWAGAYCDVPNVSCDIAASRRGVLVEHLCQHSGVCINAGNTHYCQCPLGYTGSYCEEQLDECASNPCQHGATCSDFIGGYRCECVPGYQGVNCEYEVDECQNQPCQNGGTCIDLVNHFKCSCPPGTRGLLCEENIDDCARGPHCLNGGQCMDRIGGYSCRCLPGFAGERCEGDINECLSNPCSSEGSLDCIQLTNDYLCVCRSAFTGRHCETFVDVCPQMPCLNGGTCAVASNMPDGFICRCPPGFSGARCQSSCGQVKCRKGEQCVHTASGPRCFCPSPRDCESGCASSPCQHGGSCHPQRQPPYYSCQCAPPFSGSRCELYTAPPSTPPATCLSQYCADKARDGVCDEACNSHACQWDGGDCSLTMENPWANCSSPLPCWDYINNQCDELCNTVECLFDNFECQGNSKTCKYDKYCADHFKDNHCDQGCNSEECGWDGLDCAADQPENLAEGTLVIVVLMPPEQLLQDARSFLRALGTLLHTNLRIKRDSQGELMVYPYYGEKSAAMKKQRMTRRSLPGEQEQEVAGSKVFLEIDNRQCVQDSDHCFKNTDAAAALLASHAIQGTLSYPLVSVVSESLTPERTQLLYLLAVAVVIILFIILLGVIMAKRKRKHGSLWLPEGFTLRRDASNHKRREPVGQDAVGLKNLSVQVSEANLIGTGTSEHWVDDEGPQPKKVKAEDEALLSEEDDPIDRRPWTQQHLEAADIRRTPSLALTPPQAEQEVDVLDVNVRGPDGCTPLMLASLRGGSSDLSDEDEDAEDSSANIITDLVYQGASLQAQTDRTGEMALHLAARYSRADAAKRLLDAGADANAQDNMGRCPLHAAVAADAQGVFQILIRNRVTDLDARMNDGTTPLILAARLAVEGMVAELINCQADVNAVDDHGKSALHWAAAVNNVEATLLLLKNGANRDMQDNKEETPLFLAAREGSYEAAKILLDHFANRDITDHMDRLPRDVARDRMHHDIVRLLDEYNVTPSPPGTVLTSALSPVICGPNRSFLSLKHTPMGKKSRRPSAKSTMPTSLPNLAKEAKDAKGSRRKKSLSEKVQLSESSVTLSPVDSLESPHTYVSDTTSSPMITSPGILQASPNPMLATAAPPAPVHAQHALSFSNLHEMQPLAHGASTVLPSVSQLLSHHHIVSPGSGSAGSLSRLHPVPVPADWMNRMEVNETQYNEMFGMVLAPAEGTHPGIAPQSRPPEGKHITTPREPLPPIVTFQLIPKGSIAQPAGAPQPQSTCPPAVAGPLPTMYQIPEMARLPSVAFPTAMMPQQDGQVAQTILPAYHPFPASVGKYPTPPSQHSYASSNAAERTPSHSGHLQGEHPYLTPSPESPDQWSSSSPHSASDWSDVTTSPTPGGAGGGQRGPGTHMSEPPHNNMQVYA
Test [6] has as its target Pro-neuregulin-1, membrane-bound isoform (Homo sapiens) (UniProt Q02297). The test is described as follows: small molecules binding neuregulin-1 protein – biochemical, small-molecule microarray, fluorescence 635/667, psychiatric disease protein project, primary screen (AID 1075).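 Note: score combines 667 nm spot fluorescence with signal to noise.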 The note with it: NRG1 binding, 635 nm fluorescence, higher = more signal.
Test [7] has as its system Neuregulin-1 EGF-like domain. The test is described as follows: small molecules binding NRG1 EGF domain – biochemical, small-molecule microarray, 635 nm fluorescence, primary screen (AID 1081).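 Note: binding of the protein to compounds printed on small-molecule microarray slides.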 The note with it: higher = more signal.
A short description of test [8]: FRG1 expression reporter modulators in myotubes – cell-based, C2C12 myotubes, firefly/Renilla luciferase, luminescence, FRG1 inhibition for FSHD, primary screen (AID 1084). The note with it: FRG1 promoter luciferase, higher = more signal, called active from +8 up or from −8 down.
Test [9] can be described thus: small molecules captured by biotinylated probe aFST – biochemical, small-molecule microarray, fluorescence 635/667, stem cell growth factor project, primary screen (AID 1086).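 Note: score merges 667 nm fluorescence with signal-to-noise of each printed compound spot.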 The note with it: higher = more signal.
Test [10] is described as follows: binders of probe aHhip on microarray, primary screen, stem cell growth factor project, biochemical, small-molecule microarray, fluorescence 635/667 (AID 1087).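 Note: score merges spot fluorescence at 667nm with spot signal to noise ratio.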 The note with it: higher = more signal.
Test [11] has as its system PRMT1 (protein arginine N-methyltransferase 1). As to the kind of experiment: small molecules binding arginine methyltransferase PRMT1 – biochemical, small-molecule microarray, 635 nm fluorescence, primary screen (AID 1088).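 Note: binding of Prmt1 protein to compounds spotted on small-molecule microarray slides.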 The note with it: higher = more signal.
The nature of test [12]: growth effects on S. cerevisiae YJM789 – YJM789 clinical isolate, OD600, 24 h, basal, primary screen (AID 1089).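 Note: growth of clinical yeast isolate S. cerevisiae YJM 789 seeded 1000 cells per well; test concentration not given here.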 The note with it: higher = more signal, called active from +8 up or from −8 down.
The nature of test [13]: S. pombe growth modifiers, basal conditions – strain 972, OD600, 24 h, no modulator, primary screen (AID 1090).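 Note: basal condition with compound alone and no growth modifier present; test concentration not given here.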 The note with it: S. pombe 972 growth, higher = more signal, called active from +8 up or from −8 down.
Test [14] is described as follows: budding yeast growth modifiers under rapamycin – strain BY4716, OD600, 96 h, primary screen (AID 1091). Note: test concentration not given here. The note with it: S. cerevisiae BY4716 + rapamycin, higher = more signal, called active from +8 up or from −8 down.
Test [15] has as its target Torsin-1A-interacting protein 2 (Homo sapiens) (UniProt Q8NFQ8). The test is described as follows: small molecules binding lysate-expressed LULL1 – cell lysate, human LULL1 lysate, 635/667 nm fluorescence, primary screen (AID 1092).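 Note: probe is lysate of COS7 cells overexpressing human LULL1; score merges per-feature 667 nm fluorescence with signal-to-noise.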 The note with it: small-molecule microarray, hLULL1 lysate binding, 635 nm fluorescence; higher = more signal.
Test [16] in a line: optical density change of DRC41 E. coli – strain DRC41, OD650, 24 h, E. coli filamentation project, primary screen (AID 1093).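 Note: MC1000 strain lacking acrAB efflux and sulA so SOS filamentation is blocked; test concentration not given here.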 The note with it: E. coli DRC41 growth, higher = more signal, called active from +8 up or from −8 down.
Test [17] is described as follows: probe aLefty2 binding to arrayed compounds – biochemical, biotinylated probe, 635/667 nm fluorescence, primary screen (AID 1094).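 Note: score merges spot fluorescence near 667 nm with spot signal-to-noise ratio.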 The note with it: small-molecule microarray, higher = more signal.
The test system of test [18] is Noggin (protein binding on small-molecule microarray). As to the kind of experiment: small molecules binding Noggin protein – biochemical, 635/667 nm fluorescence, primary screen (AID 1095).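 Note: score merges 667 nm feature fluorescence with signal to noise over triplicate slides.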 The note with it: 635 nm fluorescence, higher = more signal.
The target in test [19] is Neurogenic locus notch homolog protein 3 (Homo sapiens) (UniProt Q9UM47). The test is described as follows: small molecules binding NOTCH3 protein – biochemical, 635/667 nm fluorescence, primary screen (AID 1096). The note with it: small-molecule microarray, 635 nm fluorescence, higher = more signal.
Test [20] can be described thus: probe aEGFR binding to arrayed compounds – biochemical, biotinylated probe, 635/667 nm fluorescence, primary screen (AID 1097).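 Note: probe is a biotinylated anti-EGFR antibody binding compounds printed on slides; score combines fluorescence near 667 nm and signal to noise of each spot.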 The note with it: small-molecule microarray, higher = more signal.

The structures appear in SMILES notation. Activity calls are given as the source filed them.

Torsin-1A-interacting protein 2 (Homo sapiens), sequence (Q8NFQ8 whole entry, looked up): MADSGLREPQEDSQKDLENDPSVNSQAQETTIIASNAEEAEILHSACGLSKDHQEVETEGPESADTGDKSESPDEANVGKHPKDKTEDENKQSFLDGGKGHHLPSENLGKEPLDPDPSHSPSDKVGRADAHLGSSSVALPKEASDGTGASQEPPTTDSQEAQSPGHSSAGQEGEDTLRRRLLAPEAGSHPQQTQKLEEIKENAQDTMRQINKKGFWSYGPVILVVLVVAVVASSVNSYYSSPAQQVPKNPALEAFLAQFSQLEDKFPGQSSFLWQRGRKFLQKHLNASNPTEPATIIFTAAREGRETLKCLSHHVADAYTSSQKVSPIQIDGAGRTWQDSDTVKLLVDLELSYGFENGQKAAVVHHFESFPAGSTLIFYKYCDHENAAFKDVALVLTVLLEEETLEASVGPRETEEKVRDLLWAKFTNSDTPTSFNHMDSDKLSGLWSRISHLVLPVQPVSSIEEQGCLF
Pro-neuregulin-1, membrane-bound isoform (Homo sapiens), sequence (Q02297 whole entry, looked up, the tested form may be a part, canonical isoform): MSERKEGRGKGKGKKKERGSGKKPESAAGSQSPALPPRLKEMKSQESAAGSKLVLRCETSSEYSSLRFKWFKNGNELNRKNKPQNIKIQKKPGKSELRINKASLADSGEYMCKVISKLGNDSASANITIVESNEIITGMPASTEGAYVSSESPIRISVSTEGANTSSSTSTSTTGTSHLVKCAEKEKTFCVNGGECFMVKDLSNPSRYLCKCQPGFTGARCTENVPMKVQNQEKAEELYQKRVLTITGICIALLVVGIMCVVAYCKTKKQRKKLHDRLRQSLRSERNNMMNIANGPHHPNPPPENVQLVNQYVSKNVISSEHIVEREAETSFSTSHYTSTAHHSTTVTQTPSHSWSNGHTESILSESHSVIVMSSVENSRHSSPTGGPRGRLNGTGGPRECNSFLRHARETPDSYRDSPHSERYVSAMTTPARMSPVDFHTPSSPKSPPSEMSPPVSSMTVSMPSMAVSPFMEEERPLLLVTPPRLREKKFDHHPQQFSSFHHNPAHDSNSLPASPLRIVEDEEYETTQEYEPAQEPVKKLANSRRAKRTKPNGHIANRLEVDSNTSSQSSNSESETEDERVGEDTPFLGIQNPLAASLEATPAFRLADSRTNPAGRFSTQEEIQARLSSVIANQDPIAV

On to `CCOC(=O)C[C@H]1[C@H](OC(=O)c2cc3ccccc3oc2=O)[C@@H](NC(=O)c2ccc3ccccc3c2)c2cc(OCCCO)ccc2N1C(=O)Cc1ccc(OC)cc1`, for which the composite z-score was -0.59 in test [1]; -0.0976 in [2]; -0.196 in test [3]; 0.531 in test [4]; 0.759 in test [5]; 0.711 in test [6]. Besides, the composite z-score is 0.936 in [7]; 0.73 in test [9]; 0.0505 in [10]; 0.631 in [11]; 2.48 in test [15]; -0.0359 in [17]. The composite z-score in [18] came to 0.405; in [19], 0.872; in test [20], 0.0009. The z-score was -0.0206 (inactive) in [8]; 0.173 (inactive) in test [12]; 0.106 (inactive) in test [13]; -1.33 (inactive) in test [14]; -0.436 (inactive) in test [16].
`CC(C)C[C@@H]1NC(=O)[C@@]23C(=O)N[C@@H](Cc4ccccc4)C2[C@H](C)[C@@]2(C)O[C@H]2C3/C=C/C/C=C\CNC(=O)[C@@H](C)NC1=O` (stereo not given in full): the composite z-score in [1] was -0.296; in test [2], 0.183; in test [3] it was -0.0963; in test [4] it was 0.392; in [5] it was -0.211; in test [6], 1.1. Moreover, the composite z-score is -0.483 in test [7]; -0.414 in [9]; -0.12 in [10]; 0.5 in test [11]; -0.408 in test [15]; -0.178 in test [17]. The composite z-score in test [18] is 0.33; in [19], 0.195; in [20], -0.131. Also, the z-score is 0.677 (inactive) in [8]; -0.939 (inactive) in test [12]; -1.17 (inactive) in test [13]; -1.35 (inactive) in [14]; 0.624 (inactive) in test [16].
Take `C=C(COC)C(=O)CC[C@H](OC(=O)c1cccnc1)c1ccc(CO)o1`: the composite z-score in test [1] was -0.403; in test [2], -0.049; in [3], -0.124; in test [4], 0.842; in [5], 0.574; in [6] it was 0.57. Further, the composite z-score is 1.12 in [7]; 0.34 in test [9]; -0.0994 in test [10]; 1.33 in [11]; 0.103 in test [15]; -0.132 in test [17]. Besides, the figures for the composite z-score in test [18], in test [19] and in test [20] were 1.1, 1.02 and -0.0313, respectively. The z-score in [8] was 0.292 (inactive); in test [12], -1.26 (inactive); in test [13], -0.292 (inactive); in test [14], -0.35 (inactive); in [16], -0.252 (inactive).
Turning to `C=CCN1C(=O)[C@]2(O[C@H](CCO)[C@@H]([Si](C)(C)c3ccc(OC)cc3)[C@@H]2C)c2cc(N3C(=O)COc4ccccc43)ccc21`, the composite z-score in test [1] is 0.174; in [2], -0.142; in test [3] it was -0.0597; in [4], 0.606; in [5] it was 0.248; in [6], 0.966. Also, the composite z-score in test [7] is 0.698; in test [9], -0.0347; in [10], -0.297; in [11], 1.53; in test [15], 1.29; in test [17], -0.192. For the same compound, the composite z-score is 0.679 in [18], 0.763 in test [19] and -0.12 in [20]. For the same compound, the z-score in [8] was -0.998 (inactive); in [12], 1.81 (inactive); in test [13], 0.0538 (inactive); in test [14] it was 32.6 (active); in test [16], 1.64 (inactive).
Take `COC(=O)[C@@]1(Cc2ccc(F)cc2)[C@H]2c3cc(C(=O)N(C)C)n(Cc4ccc(O)c(OC)c4)c3C[C@H]2CN1C(=O)c1ccccc1`: the composite z-score in test [1] stood at 0.129; in [2], 0.196; in test [3] it was 0.0398; in test [4] it was 0.531; in test [5], 1.35; in test [6], 1.26. Besides, the composite z-score in [7] turned out to be 0.786; in [9] it was 0.675; in test [10], 1.17; in test [11] it was 0.423; in test [15], 2.2; in test [17], 0.0043. Also, the composite z-score stood at 0.718 in test [18], 1.13 in test [19] and 0.0977 in test [20]. For the same compound, the z-score in test [8] was 2.98 (inactive); in test [12] it was 0.0973 (inactive); in test [13] it was -1.2 (inactive); in test [14], 0.485 (inactive); in test [16], 1.02 (inactive).

Values taken from PubChem BioAssay.
